Screening results as filed in PubChem.
FLuc counter: qHTS profiling assay for firefly luciferase inhibitor/activator using purifed enzyme and Km concentrations of substrates (counterscreen for miR-21 project); Potency, µM (highest dose often 57.5 µM), for inactives: top-dose activity change, negative = inhibition, most hits filed as inhibitors; purified FLuc, Km substrates, luminescence inhibition; Luciferin 4-monooxygenase (Photinus pyralis), P08659; 360,000 compounds, 6.9% hits;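 note: plate controls were vehicle for no effect and reference inhibitor for full effect; nearly all actives have a fitted effect of over 55% in size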
Target sequence (P08659 whole entry, looked up): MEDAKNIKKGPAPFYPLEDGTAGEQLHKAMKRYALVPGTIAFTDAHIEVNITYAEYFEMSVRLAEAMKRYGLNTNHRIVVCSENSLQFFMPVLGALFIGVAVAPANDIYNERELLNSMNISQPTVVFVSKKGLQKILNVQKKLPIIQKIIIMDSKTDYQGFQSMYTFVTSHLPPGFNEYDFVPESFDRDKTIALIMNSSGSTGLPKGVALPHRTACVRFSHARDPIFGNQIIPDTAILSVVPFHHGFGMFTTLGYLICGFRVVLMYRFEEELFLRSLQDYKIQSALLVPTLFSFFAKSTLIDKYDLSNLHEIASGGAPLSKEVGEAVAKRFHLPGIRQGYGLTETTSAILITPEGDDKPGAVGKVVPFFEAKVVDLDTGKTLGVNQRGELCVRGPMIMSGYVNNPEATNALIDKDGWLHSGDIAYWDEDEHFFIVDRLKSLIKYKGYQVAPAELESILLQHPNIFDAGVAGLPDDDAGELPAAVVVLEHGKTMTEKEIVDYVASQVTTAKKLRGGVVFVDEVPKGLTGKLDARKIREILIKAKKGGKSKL
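Biochemical qHTS of compounds, final roughly 60 µM downward over six points, against 10 nM purified firefly luciferase using Km concentrations of substrates (10 uM D-luciferin, 10 uM ATP) in Tris acetate pH 7.5 buffer; luminescence output.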
ELG1 genotoxic: qHTS screen for small molecules that induce genotoxicity in human embryonic kidney (HEK293T) cells expressing luciferase-tagged ELG1 | HEK293T ELG1-luciferase reporter, luminescence, 16 h | AID 504466, 2011 | 330,000 compounds, 1.3% hits | Potency, µM (titrated, usually from 46 µM), without a hit: at the highest dose activity change, positive = activation, usual class: activators; note: % of control where 0% means no effect; nearly all actives have a fitted effect of over 60% in size
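Luminescence read-out: rising ELG1-luciferase signal, reflecting elevated ELG1 protein under genetic stress, flags genotoxic compounds. Cells were treated for 16 hr at 37 °C before ONE-Glo detection.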
NPC1 promoter act: qHTS Assay for NPC1 Promoter Activators. 320,000 compounds, 2.4% hits. Potency, µM (top dose mostly 9.22 µM), without a hit: top-dose activation, actives largely listed as activators. AID 485313, 2010. Huh7 NPC1 promoter luciferase reporter, 24 h; note: % of control where 0% means no effect; nearly all actives have a fitted effect of over 60% in size
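Readout is luciferase luminescence, reflecting NPC1 promoter activation in stably transfected Huh7 cells after 24 h compound exposure at 37 °C in reduced-serum medium with 10% FBS.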
Rab9 promoter act: qHTS Assay for Rab9 Promoter Activators; Huh7 Rab9 promoter-luciferase reporter, luminescence, 24 h; Potency, µM (series often up to 9.22 µM), for the others: at the top dose activation, negative = inhibition, usual class: activators; 320,000 compounds, 2.8% hits; note: % of control where 0% means no effect; nearly all actives have a fitted effect of over 60% in size
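Cells were plated at 1500 per well in reduced-serum medium with 10% FBS and left 2 h. Compound in DMSO was then added for 24 h at 37 °C. Reporter signal was read by luminescence after 10 min with luciferase detection reagent.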
SMN2 splice enh: qHTS Assay for Enhancers of SMN2 Splice Variant Expression. HEK293 SMN2-luciferase splicing reporter, luminescence, 30-36 h. Potency, µM (top dose mostly 46.1 µM), without a hit: top-dose activity change, positive = activation, usual class: activators. 210,000 compounds, 2.8% hits; note: % of control where 0% means no effect; nearly all actives have a fitted effect of over 55% in size
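qHTS luciferase splicing reporter: luminescence rises when SMN2 exon 7 is included in transfected HEK293 cells. Compound exposure lasted 30-36 h at 37C, with 4.5 mM final sodium butyrate as control, followed by a ONE-Glo read.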
ELG1 DNA repair: qHTS screen for small molecules that inhibit ELG1-dependent DNA repair in human embryonic kidney (HEK293T) cells expressing luciferase-tagged ELG1. 330,000 compounds, 2.3% hits. Potency, µM (doses to about 46.1 µM), without a hit: at the highest dose activity change, negative = inhibition, most hits filed as inhibitors. HEK293T ELG1-luciferase reporter, luminescence, 16 h; DNA damage induced by 5-fluorouridine; note: % is set by controls: 0 for no effect and ±100 for the full control effect; nearly all actives have a fitted effect of over 55% in size
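Step one: seed 2,000 cells per well. Step two: pin-transfer compound or DMSO alongside 5-fluorouridine. Step three: incubate 16 hr, 37 °C, 5% CO2. Step four: add ONE-Glo, wait 30 min, read luminescence.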
Active calls of the source: *; ? = inconclusive; . = not tested or not shown; [ ] = dose if it differs, or a comment. Hits are enriched below; roughly 9.3% of the tested compounds scored in any of these assays. Calls come from the whole dose curve; as a rule, active = well fitted curve in the direction sought with a large enough effect; inconclusive = small, poorly fitted or top-dose-only effect, or another doubt; inactive = no such curve, though single readings can be large; an effect the other way counts as inactive or inconclusive. Potency is the fitted concentration of half-maximal effect.

SMILES | FLuc counter | ELG1 genotoxic | NPC1 promoter act | Rab9 promoter act | SMN2 splice enh | ELG1 DNA repair
O=C(Oc1ccc(/C=N/O)cc1)c1ccccc1Cl | 9.5µM* | 13% | -2% | -1% | 7% | ?
O=C(NNC1=NS(=O)(=O)c2ccccc21)c1ccc(Cl)cc1 | 3.4µM* | -6% | ? | ? | -5% | ?
COc1cccc(NC(=O)c2cccnc2)c1 | 1% | 1% | -3% | 14% | ? | ?
CCc1c(C)nc2cc(-c3ccc(OC)c(OC)c3)nn2c1N1CCCC1 | ? | -18% | -1% | -13% | . | 13µM*
Cc1nc2c(cnn2-c2ccccc2Cl)c(=O)n1-c1ccc(N2CCC(C)CC2)cc1 | 2% | -26% | -4% | -8% | -62% | 16µM*
CC(=O)NCCc1nc2ccccc2n1CCc1ccccc1 | -1% | 0% | 1% | -6% | . | 28%
Cc1ccc(SCC(=O)NNC(=O)c2ccccc2)c(C)c1 | 1% | 7% | -3% | 0% | . | -4%
COc1ccccc1C(=O)NNC(=O)c1ccc(Cl)cc1 | 15µM* | 12% | 16% | 26% | . | 8%
NCc1ccc(-c2nc3ccccc3o2)cc1 | ? | ? | ? | 22% | ? | ?
O=C(Nc1ccc2oc(-c3cccc(F)c3)nc2c1)c1ccccc1F | -14% | 21µM* | ? | ? | -3% | ?
Cc1ccc(-c2nnc(SCc3ccccc3C#N)o2)cc1 | 0.34µM* | . | . | . | 2.2µM* | .
COc1ccc2c(c1)CCc1c(C(=O)Nc3ccc(OC)cc3OC)noc1-2 | -6% | . | . | . | 8% | .
COc1ccc2[nH]c(=O)c(CN(C(=O)c3cccnc3)c3ccc(C)c(C)c3)cc2c1 | 1% | -11% | -3% | -7% | . | ?
Cc1cccc(-n2ncc3c(N4CCCCCC4)ncnc32)c1 | 0.6µM* | . | . | . | . | .
CSc1ccc(CCNC(=O)CCc2c(C)nc3c(c(C)nn3-c3ccc(C)c(C)c3)c2C)cc1 | 3% | . | . | . | -1% | .
Cc1cc(C)cc(OCCSc2nc3ccc(NC(=O)c4ccc5c(c4)OCO5)cc3s2)c1 | 1% | . | . | . | . | .
CC1CCCN(C(=O)CN(C)S(=O)(=O)c2ccc3c(c2)c(=O)n(C)c(=O)n3C)C1 (configuration not stated) | 1% | 0% | 1% | 4% | . | 16%
COc1cc(OC)cc(C(=O)Nc2cc(C)on2)c1 | 4% | 3% | -1% | -2% | . | 75%
CCOC(=O)c1c(C)[nH]c(C(=O)OCc2ccccc2F)c1C | 2.7µM* | 1.6µM* | 1.6µM* | 1.6µM* | . | ?
O=C(OCC(=O)c1c[nH]c2ccccc12)c1cccc([N+](=O)[O-])c1 | 17µM* | 11% | 16% | 13% | . | ?
CCc1ccc(NC(=O)C(=O)N/N=C(\C)CC(=O)Nc2ccc(OC)cc2)cc1 | ? | 6% | 0% | -1% | 1% | ?
O=C(/C=C/c1cccc([N+](=O)[O-])c1)c1ccc2c(c1)OCCO2 | ? | ? | 14% | 3% | 18%[1.84 µM] | ?
CCC(C)NCC(=O)Nc1cc(S(=O)(=O)N(CC)c2ccccc2)ccc1Cl (configuration not stated) | 3% | -8% | -1% | -3% | -32% | -12%
CCOC(=O)CN1C(=O)S/C(=C\c2ccc(-c3ccc(C(=O)O)c(Cl)c3)o2)C1=O | -9% | -2% | -4% | 9% | . | -8%
CCOc1ccc(CN2CCN(C(=O)c3ccccc3)CC2)cc1 | 4% | 4% | -3% | -1% | -49% | 9.2µM*
SMILES | FLuc counter | ELG1 genotoxic | NPC1 promoter act | Rab9 promoter act | SMN2 splice enh | ELG1 DNA repair
O=C(NC1CCCC1)C(c1ccccn1)N(C(=O)c1csnn1)c1ccccc1Cl (configuration not stated) | 2% | 1% | 0% | -3% | . | 8%
Cc1ccc(OCC(=O)Nc2ccncc2)cc1 | 13µM* | 5% | 0% | 0% | . | -6%
CC(C)(C)C1=CC(=Nc2ccccc2N)C=C(C(C)(C)C)C1=O | 0% | 1% | -1% | -8% | 2% | 3%
CCOc1ccc(C(=O)Nc2ccc3c(c2)OCO3)cc1OCC | 3% | 14% | 17% | 14% | 28% | -1%
Cc1ncoc1C(=O)N1CCCC(C(=O)c2ccc(C(F)(F)F)cc2)C1 (configuration not stated) | -20% | -1% | -8% | -9% | . | -1%
CS(=O)(=O)Nc1ccc(C2=NN(C(=O)c3ccccc3)C(c3cccs3)C2)cc1 (configuration not stated) | -2% | 0% | -4% | 0% | . | ?
COC(=O)c1ccc2nc(NC(=O)C(C)C)sc2c1 | 8.5µM* | ? | 2µM* | 1.1µM* | 5.6µM* | ?
COc1cccc(Nc2ncnc3ccccc23)c1 | 11µM* | 4.6µM* | ? | ? | 14µM* | ?
CCOC(=O)c1nn(-c2ccc3c(c2)OCO3)cc1O | 12µM* | ? | 3.2µM* | ? | ? | ?
COc1ccc(C(=O)Nn2c(SCc3cccc([N+](=O)[O-])c3)nc3ccccc3c2=O)cc1 | 5.4µM* | 0.73µM* | 4µM* | 3.5µM* | . | ?
CSc1ncccc1C(=O)OCC(=O)N(CC(C)C)c1c(N)n(Cc2ccccc2)c(=O)[nH]c1=O | 4% | 1% | 2% | -2% | . | -12%
O=c1c(Cl)c(N/N=C/c2ccc(Cl)cc2)cnn1-c1ccccc1 | -4% | 6% | 0.56µM* | 0.32µM* | -7%[1.84 µM] | 14%
CCOC(=O)c1ccccc1NC(=O)Cc1ccc(S(=O)(=O)N2CCCC2)s1 | . | -5% | . | . | . | 26µM*
Cc1cc(C(=O)Nc2cccnc2)no1 | -2% | 4% | 0% | -1% | 4% | 3%
Cc1ccc(NS(=O)(=O)c2ccc(NC(=O)C(C)Sc3ccc(Cl)cc3)cc2)c(C)c1 (configuration not stated) | 1% | -12% | -3% | -8% | -26% | 21µM*
